Results on 7 compounds are retold here after PubChem BioAssay.

Results filed as inconclusive are left out. For some of these results: Potency and affinity values are given separately. Calls of active or inactive are those of the source. Unless noted, no stated cut-off is given here; in the data, active means inhibition above about 80%; inactive means the rest.

A short description of assay [1]: blockers of polyQ-driven CASP3 activation – cell-based (AID 1583). The note with it: polyglutamine-induced caspase-3 activation, cell assay; stronger effect = higher value;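 tested at 10 µM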.
The nature of assay [2]: yeast 75Q aggregation reduction – 75Q-TubU reporter (AID 1593). The note with it: Yeast 75Q polyglutamine aggregation reporter.
The nature of assay [3]: restoration of touch response, mutant HTT neurons – whole organism, C. elegans mechanosensory neurons, N-terminal huntingtin (AID 1599). The note with it: C. elegans polyQ-huntingtin mechanosensory neurons, stronger effect = higher value.
The nature of assay [4]: blockers of cytochrome c efflux from mitochondria – biochemical, purified mitochondria (AID 1603).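 Further: mouse liver mitochondria challenged with calcium chloride; signal normalized to the plate average as 100%.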 To be noted: stronger effect = lower value.
Assay [5] in a line: polyglutamine aggregate formation blockers (AID 1604). To be noted: polyglutamine-induced protein aggregation inhibition assay; stronger effect = higher value; tested at 2.5 µM.
Assay [6] is described as follows: glutamate transport activators, MN-1 cells, MN-1 cell line (AID 1612).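 Further: tested at 1 µM final; 0% = mean of DMSO vehicle wells on each plate; positive means more glutamate uptake than control and negative means less.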 To be noted: MN-1 motor neuron cells, stronger effect = higher value.
Assay [7] can be described thus: GFP-Q80 aggregate reduction, neuronal-like cells, cell-based, NGF-treated PC12, GFPQ80 (AID 1614).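 Further: lower means fewer inclusions and 0 means no inclusions at all.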 The note with it: PC12 NGF-treated GFP-polyQ80 inclusion reduction.
Assay [8] in a line: 75Q-TubH aggregate inhibition, S. cerevisiae, yeast (AID 1616). The note with it: S. cerevisiae 75Q-TubH polyglutamine aggregation suppression; stronger effect = higher value.
The nature of assay [9]: rescue of PC12 cells from polyQ htt toxicity – LDH release (AID 1610). To be noted: PC12 mutant huntingtin toxicity, final LDH at 4 uM, stronger effect = lower value.
The nature of assay [10]: compounds altering circadian rhythm period length – cell-based, LOPAC library, luminescence reporter (AID 2774; call rule not given here;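 further: values are relative to mean of DMSO wells on each plate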). The note with it: circadian reporter cells, at 7 µM, actives lie on both sides.
Assay [11] can be described thus: growth inhibition, single agent or in combination, cell-based, chromothripsis tumors, cisplatin or BGB combos (AID 1671449).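 Further: cells exposed for 96 hours; 0% = vehicle DMSO and 100% = killing by high DMSO.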 To be noted: LFS_MB_P medulloblastoma cells.
Assay [12] can be described thus: growth inhibition, single agent and combos, cell-based, chromothripsis tumors, cisplatin or BGB combos (AID 1671450).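 Further: cells exposed to compound for four days; 0% = vehicle DMSO and 100% = cell killing by high DMSO.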 The note with it: HDN33 neuroblastoma cells, stronger effect = higher value.
Assay [13] can be described thus: growth inhibition, single agents and combos, ICB984, cell-based, cisplatin or BGB combos, synergistic combos for chromothripsis tumors (AID 1671451; call rule not given here;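 further: cells exposed for 96 hours before readout; 0% = vehicle DMSO and 100% = killing by high DMSO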). To be noted: ICB984 medulloblastoma cells, drug combinations, stronger effect = higher value.
Assay [14] can be described thus: growth inhibition, single agents and combos, LFS_MB_1R, cell-based, cisplatin or BGB combos, synergistic combos for chromothripsis tumors (AID 1671452).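 Further: cells exposed for 96 hours before readout.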 The note with it: LFS_MB_1R medulloblastoma cells, stronger effect = higher value.
A short description of assay [15]: growth inhibition, single agents and combos, HTB85, cell-based, BGB or cisplatin IC20 combos, synergistic combos for chromothripsis tumors (AID 1671453).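 Further: cells exposed for 96 hours before readout; 0% = vehicle DMSO and 100% = high DMSO killing control.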 To be noted: HTB85 osteosarcoma cells, drug combinations, stronger effect = higher value.
The nature of assay [16]: growth inhibition, single agents and combos, CRL2098, cell-based, BGB or cisplatin IC20 combos, synergistic combos for chromothripsis tumors (AID 1671454).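 Further: cells exposed for 96 h before readout; 0% = vehicle DMSO and 100% = killing by high DMSO.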 The note with it: CRL2098 osteosarcoma cells, drug combinations, stronger effect = higher value.
Assay [17] can be described thus: growth inhibition, single agents and combos, HD-MB03, cell-based, BGB or cisplatin IC20 combos, synergistic combos for chromothripsis tumors (AID 1671455; in the data active means inhibition above about 83%;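 further: 0% = vehicle DMSO and 100% = high DMSO as cytotoxic control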). The note with it: HD-MB03 medulloblastoma cells, stronger effect = higher value.
A short description of assay [18]: growth inhibition, single agents and combos, UWB1.289, cell-based, BGB or cisplatin combos, synergistic combos for chromothripsis tumors (AID 1671456).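 Further: cells exposed to compound for four days; 0% = vehicle DMSO and 100% = killing by high DMSO.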 The note with it: UWB1.289 ovarian carcinoma cells, stronger effect = higher value.
A short description of assay [19]: growth inhibition, single agents and combos, LFS_MB_2R, cell-based, cisplatin combos, synergistic combos for chromothripsis tumors (AID 1671457).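 Further: cells exposed to compound for four days before readout.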 The note with it: LFS_MB_2R medulloblastoma cells, stronger effect = higher value.
Assay [20] can be described thus: growth inhibition, MDA-MB-436, cell-based, BGB or cisplatin combos, synergistic combos for chromothripsis tumors (AID 1671458; call rule not given here;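 further: cells exposed for 96 hours; 0% = vehicle DMSO and 100% = killing by high DMSO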). To be noted: MDA-MB-436 breast carcinoma growth inhibition, drug combinations, stronger effect = higher value.
A short description of assay [21]: UWB1.289_BRCA1 ovarian cancer growth, cell-based, BGB or cisplatin combinations (AID 1671459). The note with it: UWB1.289 BRCA1 ovarian carcinoma, drug combinations, stronger effect = higher value.
Assay [22] in a line: drug combination toxicity in non-malignant astrocytes – cell-based, BGB or cisplatin IC20 combos, cytotoxicity control for chromothriptic childhood tumor combination screen (AID 1671460).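 Further: cells exposed to compounds for 96 hours before viability readout; 0% = vehicle and 100% = killing control.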 The note with it: Human astrocytes, viability inhibition, drug combinations, at 0.5 µM, stronger effect = higher value.
The nature of assay [23]: BT084 cell growth, single and combined drugs, ICGC_MB145, cisplatin and BGB IC40 combos (AID 1671461).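 Further: cells exposed to drugs for 96 hours; 0% = vehicle DMSO and 100% = high DMSO full killing control.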 To be noted: BT084 medulloblastoma cells, drug combinations, stronger effect = higher value.
The nature of assay [24]: RCMB18 cell growth, single agent and combined, cisplatin and BGB IC40 combos (AID 1671462).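 Further: cells exposed to compound for four days.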 The note with it: RCMB18 medulloblastoma cells, stronger effect = higher value.
A short description of assay [25]: CRL1545 cell growth, single agent and combined, cisplatin and BGB IC20 combos (AID 1671464).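 Further: cells exposed to compound for 96 hours before readout; 0% = vehicle DMSO and 100% = high DMSO killing control.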 To be noted: CRL1545 osteosarcoma cells, stronger effect = higher value.
Assay [26] can be described thus: galactose survival enhancers in mitochondrial complex I cybrids – cell-based, galactose medium, ATP luminescence, primary screen (AID 1645843;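 active means z-score of at least 1.8 in each of two replicates, scored against plate mean and spread of sample wells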;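 further: positive z means more ATP and so rescue of galactose-driven cybrid death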). To be noted: complex I mutant cybrid cells, 72 h, stronger effect = higher value.
The mark [27] stands for this setting: measured here: combination with BGB IC40, at 0.05 µM.
Where [28] appears, read: measured here: with BGB IC20 combination, at 0.5 µM.
Setting [29] is: measured here: with cisplatin IC20 combination, at 0.5 µM.
The mark [30] stands for this setting: measured here: combination with cisplatin, at 0.5 µM.
Setting [31] is: measured here: combination with cisplatin, at 5 µM.

Broadly, the inhibition is the relative decrease from the control value, in per cent. Consider `CN1C(=O)C(O)N=C(c2ccccc2)c2cc(Cl)ccc21` (stereo not drawn), for which the inhibition in assay [1] is -6.64%. This compound had a score in assay [2] of 1.21. Also, in assay [3], the rescue above control was determined as 0.82. Besides, the cytochrome c release ratio in assay [4] is 0.99. Also, in assay [5], the inhibition of aggregation turned out to be 8.84%. For the same compound, the glutamate uptake change in [6] came to 4.66%. In assay [7], this compound registered an inclusion score of 2. This compound also came in with an aggregation suppression score in assay [8] of 1.05.
For the compound `COC12CC[C@@]3(C[C@@H]1C(C)(O)C(C)(C)C)[C@H]1Cc4ccc(O)c5c4[C@@]3(CCN1CC1CC1)[C@H]2O5` (stereo partly drawn), the inhibition in [1] turned out to be 26.4%. In assay [2], this compound registered a score of 1.52. This compound also returned a rescue above control in assay [3] of 5.39. In assay [4], the cytochrome c release ratio was 1.25. Further, the inhibition of aggregation in [5] is -0.68%. The same compound registered a normalised LDH release in assay [9] of 1.01. In addition, the glutamate uptake change in assay [6] is -3.06%. In [8], the aggregation suppression score is 1.02.
With `CN1C[C@@H](CS(=O)(=O)N(C)C)C[C@@H]2c3cccc4c3c(cn4C)C[C@H]21`, in [10], the period change is -0.105 h (inactive).
For the compound `CC(O)C(C)OC(=O)[C@@H]1C[C@@H]2c3cccc4c3c(cn4C(C)C)C[C@H]2N(C)C1` (stereo partly drawn), the period change in assay [10] was 0.035 h (inactive).
For the compound `CC1(C)C(C(=O)Nc2ccc(S(=O)(=O)c3ccc(NC(=O)C4C(C)(C)C4(C)C)cc3)cc2)C1(C)C`, the inhibition was -7.93% (inactive) in [11] (at 0.5 µM, stronger effect = higher value); -18.4% in [11] (measured here: combination with BGB IC20, at 0.005 µM); -46.1% in assay [11] (measured here: combination with BGB IC40, at 0.005 µM); -26.3% in assay [11] (setting [27]); -30.9% in assay [11] (measured here: combination with cisplatin, at 0.5 µM, stronger effect = higher value); -41.5% in assay [11] (measured here: combination with cisplatin, at 5 µM, stronger effect = higher value). Moreover, the inhibition is -17.4% in assay [12] (BGB combo, at 5 µM); -53.9% (inactive) in assay [12] (at 0.5 µM); -66.6% in assay [12] (cisplatin combo, at 5 µM); -56.4% in [12] (setting [28]); -51.1% in assay [12] (setting [29]); -24.6% in assay [12] (single agent, at 5 µM). Besides, the inhibition is -19.6% in assay [13] (BGB IC20 combo, at 0.005 µM); -21.6% in assay [13] (BGB IC40 combo, at 0.005 µM); 0.527% in assay [13] (BGB IC40 combo, at 0.05 µM); -22.6% (inactive) in assay [13] (at 0.5 µM); -4.5% in [13] (cisplatin combo, at 0.05 µM); -42.3% in assay [13] (cisplatin combo, at 0.5 µM). Besides, the inhibition in [13] (cisplatin combo, at 5 µM) was -31.4%; in [13] (measured here: 5 uM single agent, at 5 µM), -26.8%; in assay [14] (at 0.5 µM), -36.5% (inactive); in assay [14] (setting [27]), -27.2%; in assay [14] (setting [30]) it was -46.1%; in assay [14] (setting [31]) it was -61.4%. In addition, the inhibition was -37.5% (inactive) in assay [15] (at 0.5 µM); -37% in assay [15] (measured here: with BGB IC20, at 0.5 µM); -16.1% in assay [15] (measured here: with BGB IC20, at 5 µM); -31.9% in assay [15] (measured here: with cisplatin IC20, at 0.5 µM); -19.7% in assay [15] (measured here: with cisplatin IC20, at 5 µM); -8.34% in assay [15] (single agent, at 5 µM). Besides, the inhibition in assay [16] (at 0.5 µM) was -53.9% (inactive); in [16] (measured here: combination with BGB at IC20, at 0.5 µM) it was -51.4%; in assay [16] (measured here: combination with cisplatin at IC20, at 0.5 µM), -77.7%; in assay [17] (at 0.5 µM), -19.9% (inactive); in assay [17] (measured here: combo with BGB at IC20, at 0.5 µM), -12.1%; in assay [17] (measured here: combo with cisplatin at IC20, at 0.5 µM), -33.5%. Also, the inhibition in assay [18] (at 0.5 µM) was -16.5% (inactive); in assay [18] (measured here: inhibition with BGB combination, at 0.05 µM), -34%; in assay [18] (measured here: inhibition with cisplatin combination, at 0.05 µM), -37.9%; in [19] (at 0.5 µM), -14.5% (inactive); in [19] (setting [30]), -16.8%; in assay [19] (setting [31]) it was -6.76%. In addition, the inhibition in [20] (at 0.5 µM) is -18.2% (inactive); in [20] (measured here: BGB combination, at 0.5 µM), -21%; in assay [20] (measured here: BGB combination, at 5 µM) it was -4.44%; in [20] (measured here: cisplatin combination, at 0.5 µM) it was -40.7%; in assay [20] (measured here: cisplatin combination, at 5 µM) it was -26%; in [21] (BGB combination, concentration series, at 5 µM), 2.97%. In addition, the inhibition in [21] (at 0.5 µM) was -24.5% (inactive); in assay [21] (cisplatin combination, concentration series, at 5 µM), -16%; in assay [22], 4.8% (inactive); in [22] (measured here: combo with BGB IC20), 12.4%; in assay [22] (measured here: combo with cisplatin IC20) it was -16.1%; in assay [23] (at 0.5 µM), -6.8% (inactive). The inhibition in assay [23] (cisplatin combination, at 0.5 µM) is -4.81%; in [23] (cisplatin combination, at 5 µM), -82%; in assay [23] (measured here: BGB IC40 combination 0.05 uM, at 0.05 µM), -20.9%; in [23] (single agent, at 5 µM), 2.54%; in assay [24] (at 0.5 µM) it was -8.5% (inactive); in assay [24] (cisplatin combo, at 5 µM), -42.1%. The inhibition is 3.16% in assay [24] (measured here: BGB IC40 combination, at 0.05 µM); -23.3% in [24] (setting [30]); 22.7% in assay [24] (single agent, at 5 µM); -34.4% (inactive) in [25] (at 0.5 µM); -61.8% in assay [25] (setting [28]); -22.6% in assay [25] (setting [29]). The inhibition in assay [25] (single agent, at 0.05 µM) was -37.3%; in assay [25] (single agent, at 5 µM) it was 14.2%.
On to `CC(CCCC(C)(C)O)CCNC(C)Cc1ccsc1` (stereo not drawn), for which the z-score in [26] was -0.475 (inactive).
For the compound `COc1cc(C[C@@H](C)N)c(OC)cc1I`, the period change in [10] is -0.225 h (inactive).
